m-calpain inh – inhibitors of pig calpain II, primary screen, biochemical, fluorogenic peptide substrate, 1536-well | purified calpain II, 30 min | inhibition, % at 16 µM | 220,000 tested, 0.37% active;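 active = inhibition above about 50%, limit read from the data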
HSV replic up – enhancers of HSV replication in host cells, fold increase, host cell viability; HSV replication augmentation in cells; maximum fold increase; 220,000 tested, 0.005% active; AID 1956, 2009; in the data active = maximum fold increase above about 1.5; tested in PC3 cells
Arbovirus inh – antivirals against arbovirus infection, primary screen, cell-based, full library, 10K replicate subset. arbovirus infection cell-based antiviral screen. inhibition, % at 10 µM. AID 1251, 2008. 200,000 tested, 0.37% active; in the data active = inhibition above about 30%
ROMK mod – ROMK potassium channel modulators, primary screen, cell-based, thallium flux, MLSMR library; ATP-sensitive inward rectifier potassium channel 1 (Homo sapiens), P48048; Tet-inducible ROMK, thallium flux fluorescence; actives lie on both sides; B-score at 10 µM; 130,000 tested, 2% active; AID 1918, 2009;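 active = signal ratio slope over the read window, or its plate-corrected B-score, at least 3 SD from the plate mean, either direction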;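 also: B-score of the F/F0 ratio slope over 7 to 12 s after thallium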
Target sequence (P48048 whole entry, looked up): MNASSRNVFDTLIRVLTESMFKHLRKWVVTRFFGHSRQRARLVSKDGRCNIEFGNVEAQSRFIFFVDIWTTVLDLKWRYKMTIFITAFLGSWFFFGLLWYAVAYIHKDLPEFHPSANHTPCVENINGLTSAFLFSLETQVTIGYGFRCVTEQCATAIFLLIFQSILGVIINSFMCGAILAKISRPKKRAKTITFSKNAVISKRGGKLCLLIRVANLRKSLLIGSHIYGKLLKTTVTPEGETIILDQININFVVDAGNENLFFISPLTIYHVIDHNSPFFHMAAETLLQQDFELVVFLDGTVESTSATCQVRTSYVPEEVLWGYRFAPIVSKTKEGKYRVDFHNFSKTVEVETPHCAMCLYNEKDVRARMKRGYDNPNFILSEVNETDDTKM
Efa HMGR inh – inhibitors of E. faecalis class II HMGR, primary screen, biochemical, Enterococcus faecalis. HMG-CoA reductase (Enterococcus faecalis, mvaE). AID 1066, 2008. inhibition, % at 10 µM. purified E. faecalis HMGR, NADPH absorbance 340 nm kinetic. 190,000 tested, 0.41% active;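 active = inhibition above a set limit, the median over all tested compounds plus 3 SD, cut at about 9.5% in these data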;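 also: enzyme runs in reverse so mevalonate oxidation gives rising NADPH absorbance; 0% = complete reaction with DMSO and 100% = background rate lacking mevalonate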
An asterisk follows results filed as active. Most compounds without a hit are left out; they make up all but 2.1% or so of the library.

What do the screens show for `COc1ccc(/C=N/Nc2ccc(C(=O)O)cc2)cc1Br`?
m-calpain inh: -46; HSV replic up: inactive; Arbovirus inh: 13; ROMK mod: -0.078; Efa HMGR inh: 1

What do the screens show for `Cc1ccc([N+](=O)[O-])cc1NCC(=O)NN`?
m-calpain inh: -12; HSV replic up: inactive; Arbovirus inh: 2; ROMK mod: 0.61; Efa HMGR inh: 3

How did CSc1ccc(N/N=C(/C#N)S(=O)(=O)C(C)(C)C)cc1 do in these assays?
m-calpain inh: 13; HSV replic up: inactive; Arbovirus inh: 20; ROMK mod: -3.2*; Efa HMGR inh: 5

Results for CC(C)n1c(NCCO)nc2ccccc21 ?
m-calpain inh: 7; HSV replic up: inactive; Arbovirus inh: 2; ROMK mod: 0.74; Efa HMGR inh: 0

Results for S=C(NCc1ccco1)N/N=C/c1ccccc1Cl ?
m-calpain inh: 46; HSV replic up: inactive; Arbovirus inh: 2; ROMK mod: -0.027; Efa HMGR inh: -4

How did CC1(C)CC(=O)c2cc(C(=O)N3CCN(CCO)CC3)c(=O)n(-c3ccc(Cl)cc3)c2C1 do in these assays?
m-calpain inh: -11; HSV replic up: inactive; Arbovirus inh: 12; ROMK mod: -0.037; Efa HMGR inh: 11*

What do the screens show for `CNc1nc(-c2ccccc2)nc(-c2ccc(OC)cc2)c1C#N`?
m-calpain inh: -34; HSV replic up: inactive; Arbovirus inh: 1; ROMK mod: -0.78; Efa HMGR inh: 13*

Results for CCOC(=O)C1(CCCc2ccccc2)CCN(C2CCSCC2)CC1 ?
m-calpain inh: 2; HSV replic up: inactive; Arbovirus inh: 30*; ROMK mod: -2.6; Efa HMGR inh: 0

Results for O=C(Nc1c(C(=O)O)[nH]c2ccc(F)cc12)c1cccc(C(F)(F)F)c1 ?
m-calpain inh: -310; HSV replic up: inactive

How did Cc1ccc(C(=O)N/C(=C\c2cccs2)C(=O)NCc2cccnc2)cc1 do in these assays?
m-calpain inh: 4; HSV replic up: inactive; Arbovirus inh: 30*; ROMK mod: 0.3; Efa HMGR inh: 4

What do the screens show for `O=C(NCc1ccco1)/C(=C\c1ccco1)NC(=O)c1cccs1`?
m-calpain inh: 22; HSV replic up: inactive; Arbovirus inh: -4; ROMK mod: 0.29; Efa HMGR inh: -10

What do the screens show for `COc1ccc(Cc2noc(CN(C)CC3(N4CCOCC4)CCCCC3)n2)cc1OC`?
m-calpain inh: -1; HSV replic up: inactive; Arbovirus inh: 4; ROMK mod: 0.19; Efa HMGR inh: 2

Results for Cc1ccccc1C(=O)c1cccn1CC(=O)NC(C)c1ccc2c(c1)OCCO2 (configuration not stated) ?
m-calpain inh: -19; HSV replic up: inactive; Arbovirus inh: -5; ROMK mod: -0.41; Efa HMGR inh: 12*

What do the screens show for `O=C(/C=C/c1ccccc1)Nc1scc(-c2ccccc2)c1C(=O)O`?
m-calpain inh: -18; HSV replic up: inactive; Arbovirus inh: 73*; ROMK mod: 0.25; Efa HMGR inh: -6

Results for COc1ccc(NC(=O)CSc2nc(C)cc(C)n2)cc1 ?
m-calpain inh: 29; HSV replic up: inactive; Arbovirus inh: 14; ROMK mod: 0.34; Efa HMGR inh: -5

How did O=c1cc2c(=O)oc3cc(O)c(O)oc3c2c(O)c1O do in these assays?
m-calpain inh: -4; HSV replic up: inactive

How did O=C(NC(=S)Nc1cccc(C(F)(F)F)c1)c1csnn1 do in these assays?
m-calpain inh: 14; HSV replic up: inactive; Arbovirus inh: -4; ROMK mod: 8.8*; Efa HMGR inh: -2

How did COc1ccc(-n2cccc2/C=C2\C(=N)N3N=C(c4ccco4)SC3=NC2=O)cc1 do in these assays?
m-calpain inh: -49; HSV replic up: inactive; Arbovirus inh: 39*; ROMK mod: -0.43; Efa HMGR inh: -5

What do the screens show for `CN(C)c1ccc(/C=C/c2ccc3ccccc3[n+]2C)cc1`?
m-calpain inh: 57*; HSV replic up: inactive; Arbovirus inh: -23; Efa HMGR inh: 0

What do the screens show for `COc1ccc(S(=O)(=O)NCCN2CCNC2=O)cc1OC`?
m-calpain inh: 14; HSV replic up: inactive

How did Cc1ccc(C(=O)Cn2cnc3ccccc3c2=O)cc1 do in these assays?
m-calpain inh: -6; HSV replic up: inactive; Arbovirus inh: -8; Efa HMGR inh: 10*

Results for COc1ccccc1NC(=O)/C(=C/c1cccs1)NC(=O)c1ccco1 ?
m-calpain inh: 55*; HSV replic up: inactive

What do the screens show for `Cc1cc(C)n(CCNC(=O)CC2C(=O)NCCN2CC2CCCCC2)n1` (configuration not stated)?
m-calpain inh: -36; HSV replic up: inactive; Arbovirus inh: 2; ROMK mod: -0.13; Efa HMGR inh: -1

How did FC(F)(F)c1cc(-c2cccs2)nc2nc(N3CCOCC3)sc12 do in these assays?
m-calpain inh: -149; HSV replic up: inactive; Arbovirus inh: -22; ROMK mod: 0.14; Efa HMGR inh: -5

How did c1cnc2ncc3sccc3c2c1 do in these assays?
m-calpain inh: -13; HSV replic up: inactive; Arbovirus inh: 11; ROMK mod: -0.25; Efa HMGR inh: -3

How did COc1ccc(S(=O)(=O)N2CCC(NC(=O)OCc3c(Cl)cccc3Cl)CC2)cc1 do in these assays?
m-calpain inh: 65*; HSV replic up: inactive; Arbovirus inh: 7; Efa HMGR inh: -4

How did Cc1nc(C(=O)NC2CCCCC2)sc1C1(C)CC(c2cccnc2)=NO1 (configuration not stated) do in these assays?
HSV replic up: inactive

Results for C1CCCCCC(NCCN2CCNCC2)CCCCC1 ?
m-calpain inh: -15; HSV replic up: inactive

Results for Nc1nc(NCc2ccco2)nc(N2CCCC2)c1[N+](=O)[O-] ?
m-calpain inh: 14; HSV replic up: inactive

How did O=C(Nc1ccc(OC(=O)c2ccccc2)c(-c2nc3ccccc3s2)c1)c1ccccc1 do in these assays?
m-calpain inh: 64*; HSV replic up: inactive; Arbovirus inh: -3; ROMK mod: -1.1; Efa HMGR inh: -9

Results for Cc1cccc(C)c1N1CCN(C(=O)N2CCCCC2)CC1 ?
m-calpain inh: 12; HSV replic up: inactive; Arbovirus inh: -10; ROMK mod: 0.048; Efa HMGR inh: 14*

How did Cc1ccc(Sc2ccc(CN3CCCCC3)cc2[N+](=O)[O-])cc1 do in these assays?
m-calpain inh: 26; HSV replic up: inactive; Arbovirus inh: -13; ROMK mod: -0.32; Efa HMGR inh: 0

Results for CC(C)n1c(Nc2ccccc2)nc2ccccc21 ?
m-calpain inh: 1; HSV replic up: inactive; Arbovirus inh: -4; ROMK mod: -3.2*; Efa HMGR inh: -4

Results for N#Cc1c2n(c3c(=S)nc[nH]c13)CCCCC2 ?
m-calpain inh: 14; HSV replic up: inactive; Arbovirus inh: 31*; Efa HMGR inh: 0

Results for COc1cc(C2N=C(c3ccccc3)NO2)cc(Br)c1O (configuration not stated) ?
m-calpain inh: -31; HSV replic up: inactive; Arbovirus inh: 35*; ROMK mod: 0.019; Efa HMGR inh: -1
